Screening results: PubChem BioAssay, National Center for Advancing Translational Sciences (NCATS)
A selection: hits, their analogues and other compounds. The true share with any hit is near 4.3%.
Giardia killer: Small Molecules that selectively kill Giardia lamblia: qHTS; Giardia lamblia trophozoite viability; activity change, % at 7.66 µM, hits read low; 340,000 tested, 0.15% active; AID 540267, 2011; in the data active = activity change below about -80%; inconclusive = between about -30% and that limit;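 also: parasites exposed to compound for two days anaerobically before the ATP read; % is scaled to controls: 0 for no effect and ±100 for the full control effect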
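ATP-content bioluminescence gauges trophozoite survival. Cells (100/well) receive compound and incubate anaerobically for 48 hrs at 37 deg C; detection reagent follows for 15-30 min at room temperature.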
uPA generation: qHTS for Inhibitors of Cell Surface uPA Generation; cell surface uPA generation assay, qHTS; Potency, µM (series often up to 38.3 µM), for the others: top-dose activity change, negative = inhibition, most hits filed as inhibitors; 330,000 tested, 0.31% active; AID 540303, 2011; active = well fitted inhibition curve with a large enough effect; inconclusive = small, poorly fitted or top-dose-only effect; inactive = no such curve, though single readings can be large or run the other way; tested in mouse RAW 264.7 cells; also: potency is read from the fitted curve at half-maximal effect; % is scaled to controls: 0 for no effect and ±100 for the full control effect; nearly all actives have a fitted effect of over 55% in size
MCF10A rerep: A quantitative high throughput screen for small molecules that induce DNA re-replication in MCF 10a normal breast cells; Potency, µM (highest dose often 46.1 µM), inactives show at the highest dose activity, positive = re-replication, most hits filed as activators; AID 624296, 2012; 350,000 tested, 2.9% active; MCF 10A DNA re-replication, Hoechst nuclear intensity, 48 h; also: potency is read from the fitted curve at half-maximal effect; % of control where 0% means no effect; nearly all actives have a fitted effect of over 50% in size
SW480 rerep: A quantitative high throughput screen for small molecules that induce DNA re-replication in SW480 colon adenocarcinoma cells. AID 624297, 2012. 340,000 tested, 1.8% active. Potency, µM (top dose mostly 46.1 µM), for the others: at the highest dose re-replication activation, usual class: activators. SW480 DNA re-replication, Hoechst DNA content imaging, 48 h; also: potency is read from the fitted curve at half-maximal effect; % of control where 0% means no effect; nearly all actives have a fitted effect of over 55% in size
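Treated cells incubate 48 hr (37 C, 5% CO2), are stained 40 min with Hoechst, and nuclear fluorescence is enumerated; a rise in nuclei with high DNA signal marks re-replication.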
Active calls of the source: *; ? = inconclusive; . = not tested or not shown; [ ] = dose if it differs, or a comment. Unless noted, calls follow the shape of the dose curve; as a rule, active = well fitted activation curve with a large enough effect; inconclusive = small, poorly fitted or top-dose-only effect; inactive = no such curve, though single readings can be large or run the other way.

SMILES	Giardia killer	uPA generation	MCF10A rerep	SW480 rerep
CCO[C@H]1O[C@@H]([C@H](COCc2ccccc2)OCc2ccccc2)[C@@H](OCc2ccccc2)[C@H]1O	.	.	3%[20.6 µM]	-2%[20.6 µM]
CCCN(CC(=O)Nc1ccccc1C)C(=O)Cc1c(C)nc2ccccc2c1C	12	5%	9%	-18%
CCN1CCN(c2ccc(S(=O)(=O)N3CCCCC3)cc2NC(=O)COc2ccc(Cl)c(C)c2)CC1	14	5%	1%	16µM*
NNc1nc2c(-c3ccc(F)cc3)nnn2c2ccccc12	-27	-3%	23µM*	?
CCCOC(=O)N1CCN(/[N+]([O-])=N/Oc2ccc([N+](=O)[O-])cc2[N+](=O)[O-])CC1	-9	.	.	.
CCOc1cc(S(=O)(=O)N2CCCC2)ccc1Cl	-1	16%	1µM*	0.73µM*
Cc1ccc(C(=O)NC(=S)NNS(=O)(=O)c2ccccc2)cc1	-7	-2%	?	-3%
Cc1cc(N/N=C/c2cccc([N+](=O)[O-])c2)nc(-n2nc(C)cc2C)n1	12	7%	?	3.7µM*
CC(=O)Nc1c(-c2ccc(Cl)cc2)c(=O)c2ccccc2n1C	13	-3%	-18%	-3%
CS(=O)(=O)n1nc(-c2ccc(Cl)cc2)nc1N	-3	-2%	5%	-129%
Cc1cc2c(cc1S(=O)(=O)N1CCN(c3cccc(C(F)(F)F)c3)CC1)OCC(=O)N2	-19	2%	23µM*	?
NS(=O)(=O)c1ccc2nc(-c3ccccc3)c(-c3ccccc3)nc2c1	-13	-12%	14%	-9%
CC(=O)c1sc(N/N=C\c2cccc(Br)c2)nc1C	-1	3%	13µM*	11%
CCCc1nnc(NC(=O)c2cc3ccccc3oc2=O)s1	17	5%	-8%	?
O=C(Nc1ccccc1)Nc1n[nH]c2nnc(-c3ccccc3)c(-c3ccccc3)c12	?	12%	-3%	0%
CC(C)CN(C(=O)CSc1nnc(-c2cccs2)n1N)c1c(N)n(Cc2ccccc2)c(=O)[nH]c1=O	22	-5%	-1%	3%
CC1(C)OC2OC(C3COC(=O)O3)C(OC(=O)c3ccccc3)C2O1 (configuration not stated)	17	2%	-3%	-8%
O=C(Cc1ccc(Cl)cc1)Nc1ccccc1N1CCN(C(=O)c2ccccc2)CC1	14	1%	18µM*	?
Cc1ccc2c(c1)c1nc3ccccc3nc1n2C	?	-15%	19%	-6%
CCOC(=O)C1=C(C)NC(C)=C(C(=O)OCC)C1C(=O)OCC(=O)NCc1ccco1	14	-7%	-51%	-7%
CN1C(=O)/C(=C/c2ccc3c(c2)OCO3)N=C1c1ccccc1	-11	-2%	6%	-3%
CN1CCN(C2=Cc3cc(Cl)ccc3Sc3cc(F)ccc32)CC1	7	5%	13µM*	?
Cc1c(NC(=O)CN2C(=O)NC(C)(c3ccc(Cl)cc3)C2=O)c(=O)n(-c2ccccc2)n1C (configuration not stated)	3	10%	-1%	1%
CN1C2CCC1/C(=C\c1ccc(F)cc1)C(=O)/C2=C/c1ccc(F)cc1	0	-2%	2%	?
Cc1ccc(C(=O)Cc2ccccc2)c(O)c1	-3	3%	-31%	-8%
SMILES	Giardia killer	uPA generation	MCF10A rerep	SW480 rerep
Oc1ccc(-c2nc3ccccn3c2NCc2ccc3c(c2)OCO3)cc1	7	2%	-6%	-2%
Oc1cccc(Nc2nc(NCC3CCCO3)c3ccccc3n2)c1 (configuration not stated)	-3	-16%	15µM*	6%
Cc1cccn2c(=O)c3cc(C#N)c(=N)n(CCN4CCOCC4)c3nc12	-12	2%	-21%	-15%
O=C(NCCCc1nc2ccccc2n1CCCOc1ccccc1)C1CCCCC1	17	.	.	.
CCOC(=O)c1cccc(C(=O)Oc2ccccc2)n1	-27	-1%	21µM*	0%
O=C1/C(=C/c2ccco2)N=C(N2CCCCC2)N1c1ccccc1	-11	-3%	?	?
Cc1ccc2nc(Cl)nc(-c3ccccc3)c2c1	1	-4%	4%	-4%
COc1ccc(C2Nc3ccccc3C(=O)N2c2cccc3ccccc23)cc1COc1c(C)cccc1C (configuration not stated)	19	.	.	.
O=C1CCC(c2ccccc2)N1c1ccccc1 (configuration not stated)	-2	6%	-1%	-8%
O=C(Nc1ccccc1)OCc1cc(-c2ccccc2Cl)on1	7	9%	26µM*	-5%
CCCCCCCCOC(=O)c1c(CSC(=N)N)n(C)c2cc(Br)c(OC(C)=O)cc12	-4	?	3.3µM*	?
CCCCCC/C=C/c1ccc(OC)c(C2C3C=CCC(C)C3C(=O)N2Cc2ccccc2)c1 (configuration not stated)	-5	.	.	.
COc1ccc(CCCC(=O)N/N=C/c2cccc(OC)c2O)cc1C	7	-12%	1.5µM*	?
O=C(Nc1cccc(O)c1)c1cc(-c2ccc3c(c2)OCO3)on1	-82*	-17%	2%	4%
COc1ccc(CN(C)S(=O)(=O)c2nnc(NC(=O)c3cccc(OC)c3)s2)cc1	10	0%	?	-7%
CCCc1cc(=O)[nH]c(SCC(=O)N2CC3(C)CC2CC(C)(C)C3)n1 (configuration not stated)	-15	15%	17%	-10%
CCc1nnc(N/N=C\c2ccc(OC(C)=O)c(OC)c2)n1N	-8	?	23µM*	?
COc1cc(/C=C2\CCC(C)C3=C(c4cc(OC)c(OC)c(OC)c4)C(C#N)=C(N)OC32)cc(OC)c1OC (configuration not stated)	-3	-7%	8.2µM*	?
CCOC(=O)c1cnc2ccc(C)cc2c1Nc1ccc(N2CCOCC2)cc1	1	-4%	21µM*	16%
COc1ccccc1CNCC(=O)Nc1ccc(N(C)C)cc1	16	3%	0%	-22%
CNc1ccc(Br)cc(C(=O)/C=C/c2cccc(OC)c2)c1=O	-2	-13%	18µM*	?
O=C(O)c1ccc(CNc2ncnc3nc[nH]c23)cc1	18	.	.	.
COc1ccc(OC)c(C=Nc2ccccc2-c2nc3ccccc3[nH]2)c1	8	1%	3%	3%
O=C(N/N=C/c1ccccc1)NC1CCCCC1	-1	-3%	-38%	-88%
CCOc1cc(NC(=O)c2cccs2)c(OCC)cc1NC(=O)c1ccccn1	-5	0%	8.2µM*	?
